Measured values published in the supplement of paper PMC10849652.
About 7,900 targets were measured; listed, in parts, are those with a hit and a random draw of the rest. About 0.6% of all pairs of compound and target were hits. Unmarked numbers belong to inactive results.

Key:
Experiment in all cases: log2 fold change, soluble protein after heating vs DMSO (PISA); higher = thermal stabilisation; K562 cells, 10 uM, 30 min; active = over 0.2 and 3.5 SD of the protein, either way, in both replicates (recomputed)
erlotinib = compound: C#Cc1cccc(Nc2ncnc3cc(OCCOC)c(OCCOC)cc23)c1 [erlotinib]
Outline: (§1)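 Soluble protein was defined as the supernatant after 21,000xg for 90 min. It came from K562 cells at 2×10^6 cells/mL given 10 μM compound for 30 min, heated in aliquots for 3 min across 48°C-58°C, pooled, and extracted in PBS with 0.5% NP-40 at 4°C, and was quantified by TMTpro 16plex LC-MS/MS with equalised channel sums. Thermal stability against control samples, from duplicates, is reported as log2 fold change.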

[1] = compound: C/C(=N\NC(=O)C1=CC(=CC=C1)S(=O)(=O)N2CCOCC2)/C3=C(C=CC(=C3)Cl)O
Outline: as §1

[2] = compound: C1=CC(=C(C=C1Cl)C2=NC3=NC=CN=C3C(=N2)NC4=CC=NC=C4)F
Outline: as §1

[3] = compound: C1=CC(=CC=C1C2=NC3=C(N2)C=C(C=C3)C(=O)N)OC4=CC=C(C=C4)Cl
Outline: as §1

[4] = compound: C1=CC2=C(C=CC(=C2)/C=C\3/C(=O)NC(=NCC4=CC=CS4)S3)N=C1
Outline: as §1

[5] = compound: C1=CC2=NC=CN=C2C=C1/C=C/3\C(=O)NC(=O)S3
Outline: as §1

[6] = compound: C1=CC=C(C=C1)C2=NC(=C(N2)C3=CC=NC=C3)C4=CC(=C(C=C4)Cl)O
Outline: as §1

[7] = compound: C1=CC=C2C(=C1)C3=NNC4=CC=CC(=C43)C2=O
Outline: as §1

[8] = compound: C1CCN(C1)C(=O)NC2=CC=CC(=C2)NC3=NC=C(C(=N3)NCCC4=CN=CN4)Br
Outline: as §1

[9] = compound: C1CN(CCC1(CC2=CC=C(C=C2)Cl)N)C3=NC=NC4=C3C=CN4
Outline: as §1

UniProt P49585, sequence (P49585 whole entry, looked up): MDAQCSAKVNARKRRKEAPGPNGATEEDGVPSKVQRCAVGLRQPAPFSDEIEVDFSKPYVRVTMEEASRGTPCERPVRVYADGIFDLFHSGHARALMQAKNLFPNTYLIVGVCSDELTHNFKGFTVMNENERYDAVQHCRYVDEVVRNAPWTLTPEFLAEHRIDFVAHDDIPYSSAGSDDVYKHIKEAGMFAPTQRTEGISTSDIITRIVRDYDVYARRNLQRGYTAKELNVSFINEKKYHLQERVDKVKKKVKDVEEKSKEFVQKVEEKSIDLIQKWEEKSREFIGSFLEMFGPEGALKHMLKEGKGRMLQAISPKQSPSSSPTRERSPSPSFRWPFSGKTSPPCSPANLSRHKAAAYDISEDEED
UniProt Q2TAL8, sequence (Q2TAL8 whole entry, looked up): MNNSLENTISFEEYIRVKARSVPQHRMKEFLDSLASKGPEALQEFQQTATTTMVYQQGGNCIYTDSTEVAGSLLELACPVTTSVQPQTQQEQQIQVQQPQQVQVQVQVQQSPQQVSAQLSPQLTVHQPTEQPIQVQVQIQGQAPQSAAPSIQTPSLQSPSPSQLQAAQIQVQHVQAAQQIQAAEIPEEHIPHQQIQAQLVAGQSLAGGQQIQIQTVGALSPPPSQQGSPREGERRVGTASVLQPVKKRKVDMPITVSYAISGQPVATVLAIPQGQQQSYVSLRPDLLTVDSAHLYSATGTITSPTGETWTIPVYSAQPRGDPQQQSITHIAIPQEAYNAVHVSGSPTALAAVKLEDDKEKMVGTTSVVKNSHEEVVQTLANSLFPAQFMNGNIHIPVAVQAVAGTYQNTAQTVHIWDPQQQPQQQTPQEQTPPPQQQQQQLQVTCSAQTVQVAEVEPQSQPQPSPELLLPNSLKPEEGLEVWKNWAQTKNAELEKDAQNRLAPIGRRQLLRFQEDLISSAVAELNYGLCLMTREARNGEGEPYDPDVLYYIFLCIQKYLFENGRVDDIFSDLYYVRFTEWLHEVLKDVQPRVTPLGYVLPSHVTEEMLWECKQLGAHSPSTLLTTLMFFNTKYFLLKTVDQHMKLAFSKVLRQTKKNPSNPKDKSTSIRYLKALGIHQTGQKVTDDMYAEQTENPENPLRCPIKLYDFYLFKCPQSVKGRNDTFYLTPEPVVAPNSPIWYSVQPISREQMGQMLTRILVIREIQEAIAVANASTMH
UniProt Q8IV08, sequence (Q8IV08 whole entry, looked up): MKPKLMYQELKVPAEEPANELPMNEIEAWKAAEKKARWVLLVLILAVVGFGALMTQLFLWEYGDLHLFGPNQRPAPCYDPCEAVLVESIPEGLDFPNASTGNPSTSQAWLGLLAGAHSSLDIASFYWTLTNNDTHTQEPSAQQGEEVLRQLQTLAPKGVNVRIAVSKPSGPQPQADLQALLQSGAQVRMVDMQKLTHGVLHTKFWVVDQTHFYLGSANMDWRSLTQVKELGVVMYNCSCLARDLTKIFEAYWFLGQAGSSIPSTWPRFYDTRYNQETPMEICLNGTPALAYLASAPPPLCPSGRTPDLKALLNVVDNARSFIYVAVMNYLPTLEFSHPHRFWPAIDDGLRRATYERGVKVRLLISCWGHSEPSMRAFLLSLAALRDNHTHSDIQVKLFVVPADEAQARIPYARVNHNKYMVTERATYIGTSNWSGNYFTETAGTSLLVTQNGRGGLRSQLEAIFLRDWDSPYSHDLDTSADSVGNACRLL
UniProt Q15121, sequence (Q15121 whole entry, looked up): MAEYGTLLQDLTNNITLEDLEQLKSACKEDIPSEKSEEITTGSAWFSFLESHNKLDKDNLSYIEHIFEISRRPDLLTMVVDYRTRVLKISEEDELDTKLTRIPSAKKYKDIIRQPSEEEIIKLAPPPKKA
UniProt Q12974, sequence (Q12974 whole entry, looked up): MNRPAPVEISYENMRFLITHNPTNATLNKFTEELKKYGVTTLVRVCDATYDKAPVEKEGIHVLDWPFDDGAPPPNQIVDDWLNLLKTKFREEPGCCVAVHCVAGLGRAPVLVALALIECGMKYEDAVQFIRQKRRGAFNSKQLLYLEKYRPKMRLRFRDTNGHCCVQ
UniProt Q9H5K3, sequence (Q9H5K3 whole entry, looked up): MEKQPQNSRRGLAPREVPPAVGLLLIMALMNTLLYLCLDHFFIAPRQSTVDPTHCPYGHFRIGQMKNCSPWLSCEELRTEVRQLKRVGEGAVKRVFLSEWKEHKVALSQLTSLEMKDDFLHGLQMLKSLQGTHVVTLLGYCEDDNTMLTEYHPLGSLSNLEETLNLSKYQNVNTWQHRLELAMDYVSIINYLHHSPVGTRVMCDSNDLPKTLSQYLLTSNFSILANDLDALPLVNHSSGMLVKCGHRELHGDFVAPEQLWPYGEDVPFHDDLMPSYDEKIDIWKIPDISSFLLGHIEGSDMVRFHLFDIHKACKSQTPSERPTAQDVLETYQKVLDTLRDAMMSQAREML
UniProt Q15185, sequence (Q15185 whole entry, looked up): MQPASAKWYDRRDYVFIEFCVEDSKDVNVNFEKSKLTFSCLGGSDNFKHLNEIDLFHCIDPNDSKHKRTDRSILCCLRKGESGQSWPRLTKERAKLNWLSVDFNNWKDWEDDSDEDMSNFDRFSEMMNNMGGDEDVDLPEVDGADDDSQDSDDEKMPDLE
UniProt P11216, sequence (P11216 whole entry, looked up): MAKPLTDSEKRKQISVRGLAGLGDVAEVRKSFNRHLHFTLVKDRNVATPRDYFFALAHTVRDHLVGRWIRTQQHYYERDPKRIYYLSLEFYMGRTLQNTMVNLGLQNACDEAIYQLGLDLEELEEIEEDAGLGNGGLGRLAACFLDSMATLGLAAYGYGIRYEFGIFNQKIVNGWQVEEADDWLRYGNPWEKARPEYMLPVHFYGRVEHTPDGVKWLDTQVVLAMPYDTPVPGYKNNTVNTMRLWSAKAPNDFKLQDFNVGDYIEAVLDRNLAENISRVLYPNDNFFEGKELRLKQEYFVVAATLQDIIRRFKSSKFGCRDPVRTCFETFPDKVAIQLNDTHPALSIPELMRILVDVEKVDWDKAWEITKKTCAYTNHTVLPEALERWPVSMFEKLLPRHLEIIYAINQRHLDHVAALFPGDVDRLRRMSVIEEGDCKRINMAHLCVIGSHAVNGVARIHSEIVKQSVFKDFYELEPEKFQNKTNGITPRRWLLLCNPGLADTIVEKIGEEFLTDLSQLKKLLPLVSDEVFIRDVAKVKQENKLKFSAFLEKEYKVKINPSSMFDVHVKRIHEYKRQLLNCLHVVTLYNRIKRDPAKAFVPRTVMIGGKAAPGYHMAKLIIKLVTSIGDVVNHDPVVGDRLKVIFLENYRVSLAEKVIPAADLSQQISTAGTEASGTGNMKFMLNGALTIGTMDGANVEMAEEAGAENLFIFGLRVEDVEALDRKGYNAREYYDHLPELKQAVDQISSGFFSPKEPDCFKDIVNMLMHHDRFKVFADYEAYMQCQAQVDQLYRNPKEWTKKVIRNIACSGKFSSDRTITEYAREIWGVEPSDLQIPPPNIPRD
UniProt P62333, sequence (P62333 whole entry, looked up): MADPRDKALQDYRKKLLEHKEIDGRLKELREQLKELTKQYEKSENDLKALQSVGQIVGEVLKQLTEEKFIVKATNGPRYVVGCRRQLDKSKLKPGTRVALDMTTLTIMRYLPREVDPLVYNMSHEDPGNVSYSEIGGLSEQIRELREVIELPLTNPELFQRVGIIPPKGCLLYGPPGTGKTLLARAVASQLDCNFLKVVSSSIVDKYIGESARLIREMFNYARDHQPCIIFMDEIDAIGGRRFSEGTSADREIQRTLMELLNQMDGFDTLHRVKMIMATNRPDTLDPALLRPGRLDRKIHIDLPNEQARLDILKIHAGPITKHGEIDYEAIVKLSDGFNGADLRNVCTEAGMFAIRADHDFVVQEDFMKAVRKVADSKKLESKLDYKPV
UniProt O95453, sequence (O95453 whole entry, looked up): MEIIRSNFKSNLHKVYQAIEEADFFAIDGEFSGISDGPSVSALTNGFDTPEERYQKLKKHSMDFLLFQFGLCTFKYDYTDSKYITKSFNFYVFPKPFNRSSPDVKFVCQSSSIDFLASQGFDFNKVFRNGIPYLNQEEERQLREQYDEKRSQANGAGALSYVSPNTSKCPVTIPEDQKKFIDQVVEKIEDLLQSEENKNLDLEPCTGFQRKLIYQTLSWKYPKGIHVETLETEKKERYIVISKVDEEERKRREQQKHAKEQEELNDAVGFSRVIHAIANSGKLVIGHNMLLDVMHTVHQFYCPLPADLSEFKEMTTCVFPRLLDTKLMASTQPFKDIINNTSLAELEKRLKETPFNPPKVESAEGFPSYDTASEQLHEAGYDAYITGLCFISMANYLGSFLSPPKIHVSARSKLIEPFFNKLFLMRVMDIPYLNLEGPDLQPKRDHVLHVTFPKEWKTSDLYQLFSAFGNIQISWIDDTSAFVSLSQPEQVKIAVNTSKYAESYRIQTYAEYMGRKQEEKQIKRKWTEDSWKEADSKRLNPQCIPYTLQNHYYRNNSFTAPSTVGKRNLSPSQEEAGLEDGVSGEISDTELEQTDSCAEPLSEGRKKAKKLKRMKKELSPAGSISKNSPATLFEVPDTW
UniProt Q8N4L2, sequence (Q8N4L2 whole entry, looked up): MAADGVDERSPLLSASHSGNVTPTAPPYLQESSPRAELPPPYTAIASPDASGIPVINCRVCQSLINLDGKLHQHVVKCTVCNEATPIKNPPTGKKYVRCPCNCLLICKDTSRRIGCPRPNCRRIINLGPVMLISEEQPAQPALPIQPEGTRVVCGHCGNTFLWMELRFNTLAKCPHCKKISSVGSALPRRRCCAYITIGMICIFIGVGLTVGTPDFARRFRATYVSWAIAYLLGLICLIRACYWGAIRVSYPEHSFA
UniProt Q15365, sequence (Q15365 whole entry, looked up): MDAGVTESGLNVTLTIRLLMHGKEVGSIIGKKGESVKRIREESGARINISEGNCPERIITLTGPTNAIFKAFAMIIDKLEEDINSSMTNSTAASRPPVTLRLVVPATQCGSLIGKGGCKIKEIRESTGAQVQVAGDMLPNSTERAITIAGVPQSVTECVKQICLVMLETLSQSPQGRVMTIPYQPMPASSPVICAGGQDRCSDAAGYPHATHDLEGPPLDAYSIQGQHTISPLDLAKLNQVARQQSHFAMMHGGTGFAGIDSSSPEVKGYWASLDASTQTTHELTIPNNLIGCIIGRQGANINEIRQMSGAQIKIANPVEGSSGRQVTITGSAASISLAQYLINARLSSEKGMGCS

Row | Target | log2 fold change (erlotinib) | log2 fold change [1] | log2 fold change [2] | log2 fold change [3] | log2 fold change [4] | log2 fold change [5] | log2 fold change [6] | log2 fold change [7] | log2 fold change [8] | log2 fold change [9]
1 | POM121 (UniProt Q96HA1) | -0.013 | -0.075 | -0.127 | 0.033 | 0.118 | -0.008 | -0.137 | -0.185 | -0.087 | -0.106
2 | PSMD6 (UniProt Q15008) | -0.024 | -0.041 | -0.042 | 0.017 | -0.056 | -0.007 | 0.09 | 0.053 | 0.002 | 0.016
3 | PDPK1 (UniProt O15530) | 0.02 | 0.083 | 0.026 | 0.064 | 0.068 | -0.029 | 0.045 | 0.007 | 0.087 | 0.028
4 | PCYT1A (UniProt P49585) | -0.014 | 0.125 | -0.03 | -0.001 | 0.019 | 0.054 | -0.09 | -0.033 | -0.043 | -0.009
5 | PLD3 (UniProt Q8IV08) | -0.012 | 0.029 | 0.054 | 0.023 | 0.04 | 0.024 | -0.061 | 0.006 | 0.001 | 0.048
6 | PIP4P2 (UniProt Q8N4L2) | 0.014 | -0.066 | 0.026 | 0.039 | 0.009 | 0.145 | 0.063 | -0.002 | 0.014 | -0.007
7 | POLR2G (UniProt P62487) | -0.041 | -0.011 | -0.001 | 0.025 | -0.078 | 0.044 | 0.063 | 0.014 | -0.033 | 0.071
8 | PURA (UniProt Q00577) | -0.244 | -0.208 | -0.319 | 0.101 | -0.156 | 0.013 | -0.137 | -0.051 | 0.179 | -0.102
9 | POLR1A (UniProt O95602) | -0.055 | -0.236 | 0.031 | 0.058 | 0.04 | 0.005 | 0.079 | -0.096 | 0 | 0.125
10 | PRKAR2B (UniProt P31323) | -0.017 | 0.066 | -0.082 | 0.16 | -0.004 | 0.012 | -0.058 | -0.083 | -0.449 (active) | -0.636 (active)
11 | POMK (UniProt Q9H5K3) | -0.091 | -0.007 | 0.019 | 0.005 | -0.01 | 0.071 | 0.005 | -0.019 | 0.006 | 0.005
12 | PIP4K2C (UniProt Q8TBX8) | 0.482 | -0.063 | 0.023 | -0.129 | 0.059 | 0.575 | 0.139 | 0.21 | 0.493 | -0.025
13 | PTP4A2 (UniProt Q12974) | -0.054 | 0.03 | 0.134 | 0.049 | 0.018 | -0.051 | 0.205 | -0.125 | -0.029 | -0.097
14 | PATL1 (UniProt Q86TB9) | 0.044 | 0.13 | -0.021 | 0.048 | 0.01 | -0.233 | -0.075 | 0.029 | -0.071 | -0.052
15 | PEA15 isoform 2 (UniProt Q15121) | 0.001 | 0.042 | 0.056 | 0.026 | -0.014 | 0.055 | -0.006 | 0.072 | 0.016 | -0.064
16 | PDE4A (UniProt P27815) | 0.012 | 0.013 | 0.319 | 0.024 | 0.027 | 0.06 | -0.077 | -0.01 | 0.023 | -0.148
17 | PSMC6 (UniProt P62333) | -0.06 | -0.074 | -0.006 | 0.011 | -0.031 | -0.037 | 0.015 | 0.014 | 0.034 | -0.008
18 | PRPF3 (UniProt O43395) | 0.06 | 0.144 | 0.069 | -0.02 | 0.015 | 0.019 | 0.057 | 0 | -0.07 | 0.053
19 | PTPA (UniProt A6PVN8) | -0.061 | 0.21 | -0.107 | 0.367 | 0.088 | 0.031 | 0.063 | 0.065 | 0.01 | 0.031
20 | PRPF38B (UniProt Q5VTL8) | -0.016 | 0.022 | -0.049 | 0.082 | -0.184 | -0.085 | -0.027 | -0.146 | -0.018 | -0.054
21 | PDS5B (UniProt Q9NTI5) | -0.023 | 0.002 | 0.001 | 0.043 | 0.092 | 0.12 | 0.061 | 0.013 | -0.302 | -0.287
22 | PPT1 (UniProt P50897) | 0.01 | -0.011 | 0.018 | -0.003 | 0.04 | 0.007 | 0.01 | 0.024 | 0.036 | -0.009
23 | PRPF40A (UniProt O75400) | 0.082 | 0.083 | -0.087 | 0.012 | 0.032 | 0.007 | -0.037 | -0.135 | -0.129 | -0.124
24 | PTGES3 (UniProt Q15185) | 0.005 | 0.095 | 0.079 | -0.05 | 0.019 | 0.007 | 0.043 | -0.014 | -0.014 | -0.049
25 | PC (UniProt P11498) | -0.037 | 0.101 | 0.117 | 0.056 | 0.047 | -0.042 | 0.042 | 0.031 | -0.022 | 0.012
26 | PTPN12 (UniProt Q05209) | 0.005 | -0.007 | -0.011 | 0.004 | 0.022 | 0.101 | -0.021 | -0.036 | -0.039 | -0.05
27 | PARN (UniProt O95453) | 0 | 0.052 | 0.08 | -0.008 | -0.028 | 0.034 | -0.019 | -0.001 | -0.02 | 0.109
28 | QRICH1 (UniProt Q2TAL8) | 0.066 | 0.361 | -0.023 | 0 | 0.282 | 0.059 | -0.053 | -0.007 | 0.014 | -0.076
29 | PCBP1 (UniProt Q15365) | -0.009 | 0.092 | 0.062 | -0.031 | 0.011 | -0.002 | 0.057 | 0.031 | -0.034 | 0.002
30 | PYGB (UniProt P11216) | -0.047 | -0.022 | -0.003 | 0.087 | 0.11 | 0.008 | -0.011 | 0.039 | 0.009 | -0.028
